ChEMBL document CHEMBL3433997, “St. Jude Leishmania screening dataset” (2016)
Where “and” joins values, the source holds several entries; their conditions need not be identical. Identical values can stand only once.

How the values were obtained:
Type in all cases: functional
[1] = biological target: Solute carrier family 2, facilitated glucose transporter member 1 (Homo sapiens) (UniProt P11166); test: ST_JUDE_LEISH: Cytotoxicity at 2uM final concentration against transgenic Leishmania Mexicana promastigotes LmGLUT1 that are glucose transport deficient and complemented with the human glucose transporter GLUT1. Activity is measured by DNA content using SYBR green in vitro
[2] = biological target: Hexose transporter 1 (Plasmodium falciparum) (UniProt O97467); test: ST_JUDE_LEISH: Cytotoxicity at 2uM final concentration against transgenic Leishmania Mexicana promastigotes LmPfHT that are glucose transport deficient and complemented with the Plasmodium falciparum hexose transporter. Activity is measured by DNA content using SYBR green in vitro
[3] = biological target: Glucose transporter (Leishmania mexicana) (UniProt O61059); test: ST_JUDE_LEISH: Cytotoxicity at 2uM final concentration against transgenic Leishmania Mexicana promastigotes LmGT2 that are glucose transport deficient and complemented with the L. Mexicana glucose transporter 2. Activity is measured by DNA content using SYBR green in vitro

Chain of Solute carrier family 2, facilitated glucose transporter member 1 (Homo sapiens) (P11166 whole entry): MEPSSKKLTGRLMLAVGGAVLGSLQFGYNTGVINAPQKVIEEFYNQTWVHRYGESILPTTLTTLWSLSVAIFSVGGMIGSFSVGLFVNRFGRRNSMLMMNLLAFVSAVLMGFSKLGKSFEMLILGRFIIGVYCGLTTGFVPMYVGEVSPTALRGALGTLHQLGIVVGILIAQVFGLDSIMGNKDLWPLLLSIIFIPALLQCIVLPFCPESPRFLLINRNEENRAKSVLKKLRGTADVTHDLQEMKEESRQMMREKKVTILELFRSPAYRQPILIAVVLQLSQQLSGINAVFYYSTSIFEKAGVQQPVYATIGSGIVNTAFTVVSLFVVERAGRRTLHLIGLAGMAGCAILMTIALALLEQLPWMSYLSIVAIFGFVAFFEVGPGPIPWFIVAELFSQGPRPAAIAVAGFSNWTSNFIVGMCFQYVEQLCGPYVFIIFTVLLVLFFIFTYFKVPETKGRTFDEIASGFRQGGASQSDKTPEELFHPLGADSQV

COc1cc(NC(=O)c2cc([N+](=O)[O-])ccc2NC(=O)CNC2CCCC(C)C2C)cc(OC)c1 (stereo not drawn)
inhibition [1]: 12%
inhibition [2]: 4.27%
inhibition [3]: 3.41%

Cc1ccc(/C=C/C(=O)NCCCCCN2CCC(c3c[nH]c4ccccc34)CC2)cc1
inhibition [1]: 5.46%
inhibition [2]: 5.57%
inhibition [3]: 3.18%

Nc1c2c(nc3ccc(NC(=O)c4ccccc4)cc13)CCCC2
inhibition [1]: 3.15%
inhibition [2]: 2.68%
inhibition [3]: 4.86%

O=C(NC1CCN(c2ccnc3cc(Cl)ccc23)C1)c1ccc(C(F)(F)F)cc1 (stereo not drawn)
inhibition [1]: 3.93%
inhibition [2]: 3.66%
inhibition [3]: 0.57%

O=C(Cc1ccc(NC(=O)c2ccc(O)c(-c3ccc(Cl)c(Cl)c3)c2)cc1)NCCc1ccc(Cl)c(Cl)c1
inhibition [1]: 2.01%
inhibition [2]: 2.38%
inhibition [3]: -0.6%

CC(C)(NCc1ncc[nH]1)c1nc(-c2ccc(Cl)c(O)c2)c(-c2ccncc2)[nH]1
inhibition [1]: 2.76%
inhibition [2]: 3.34%
inhibition [3]: 3.01%

CCc1ccc(CN2CCC(NC(=O)c3ccc(-c4ccccc4F)s3)CC2)cc1
inhibition [1]: 0.37%
inhibition [2]: 0.03%
inhibition [3]: -5.91%

Cc1cc(OCCCN2CCCCC2)ccc1NC(=O)COc1ccc(Cl)cc1C(=O)c1cc(Cl)cc(C#N)c1
inhibition [1]: 60.8%
inhibition [2]: 19.1%
inhibition [3]: 5.79%

CN1CCC(C(=O)N(Cc2ccc(-c3ccc(CNCCc4ccc(S(C)(=O)=O)cc4)cn3)cc2)C2Cc3ccccc3C2)CC1
inhibition [1]: 0.67%
inhibition [2]: -0.29%
inhibition [3]: -0.85%

Oc1c(CN2CCCC(C(F)(F)F)C2)cc(Cl)c2ccccc12 (stereo not drawn)
inhibition [1]: 1.85%
inhibition [2]: 2.27%
inhibition [3]: 3.06%

COC(=O)C(NC(=O)c1ccc(-c2ccc(-c3nc4ccccc4[nH]3)s2)cc1)c1ccc(O)cc1 (stereo not drawn)
inhibition [1]: 3.31%
inhibition [2]: 2.37%
inhibition [3]: 3.11%

CC(NCCc1cccc(Cl)c1)C(O)c1ccc(OCCCCCCOc2ccc(C(O)C(C)NCCc3cccc(Cl)c3)cc2)cc1 (stereo not drawn)
inhibition [1]: 38.2%
inhibition [2]: 69.9%
inhibition [3]: 24.4%

c1ccc(CN2CCC(NCc3cccc(-c4cncc5ccccc45)c3)CC2)cc1
inhibition [1]: 9.44%
inhibition [2]: 7.7%
inhibition [3]: 8.64%

CN(CCC(O)c1ccc(Cl)c(Cl)c1)CC1CC1C(=O)c1ccccc1 (stereo not drawn)
inhibition [1]: 4.57%
inhibition [2]: 4.62%
inhibition [3]: 5.49%

CN(C)CCOc1ccc2c(c1)CN(C)CC2c1ccccc1 (stereo not drawn)
inhibition [1]: 1.17%
inhibition [2]: 0.33%
inhibition [3]: 0.03%

CN1CCCN(Cc2ccc(-c3ccc(NC(=O)c4cccc(Cl)c4)cc3)cc2)CC1
inhibition [1]: 0.35%
inhibition [2]: -1.66%
inhibition [3]: -0.18%

COc1ccc2nccc(N3CCC(CCNCc4ccc5c(n4)NC(=O)CS5)CC3)c2c1
inhibition [1]: 6.54%
inhibition [2]: 9.44%
inhibition [3]: 2.78%

O=C(/C=C/c1ccccc1Cl)Nc1ccc(Br)c(OCCN2CCC(O)(c3ccccc3)CC2)c1
inhibition [1]: 2.66%
inhibition [2]: 0.95%
inhibition [3]: -0.34%

CN(C)CCCNCc1cn(S(=O)(=O)c2ccccc2Cl)c2ccccc12
inhibition [1]: 5.36%
inhibition [2]: 5.25%
inhibition [3]: 7.6%

N#Cc1cccc(C(=O)Nc2ccc(-c3cccc(CN4CCCC4)c3)cc2)c1
inhibition [1]: 55.6%
inhibition [2]: 6.55%
inhibition [3]: 7.42%

c1cc(CNCCc2ccncc2)cc(-c2ccc(-c3nc4ccccc4[nH]3)s2)c1
inhibition [1]: 0.32%
inhibition [2]: -0.86%
inhibition [3]: -0.99%

COc1cc(OC)c(OC)cc1C=NN=c1cc(C)[nH]c2ccccc12
inhibition [1]: 1.25%
inhibition [2]: 1.67%
inhibition [3]: -1.17%

CCc1ccc(OCCCON2C(=N)N=C(N)NC2(C)C)cc1
inhibition [1]: -1.61%
inhibition [2]: 1.92%
inhibition [3]: 3.21%

Nc1ccc(-c2csc(Nc3ccncc3)n2)cc1
inhibition [1]: 2.7%
inhibition [2]: 1.93%
inhibition [3]: 2.21%

CC1(C)NC(N)=NC(=N)N1OCc1cc(Cl)cc2c1OCOC2
inhibition [1]: 2.73%
inhibition [2]: -0.07%
inhibition [3]: 0.71%

OC(c1cc(C(F)(F)F)nc2c(F)cccc12)C1CCCCN1 (stereo not drawn)
inhibition [1]: 0.27%
inhibition [2]: 1.52%
inhibition [3]: 1.48%

CCCCCCN1CCCN(Cc2ccc(C(=O)Nc3ccc(C(C)(C)C)cc3)cc2)CC1
inhibition [1]: 4.82%
inhibition [2]: 1.84%
inhibition [3]: 5.5%

Cc1cccc(CN2CCN(c3ncc(C(=O)NC4CC4)cc3Cl)CC2)c1
inhibition [1]: 4.67%
inhibition [2]: 2.14%
inhibition [3]: 2.71%

O=c1ccc2ccc(F)cc2n1CCN1CCC(NCc2ccc(-c3ccccn3)s2)CC1
inhibition [1]: 4.21%
inhibition [2]: 3.12%
inhibition [3]: -0.91%

COc1cccc2cc(C(=O)N[C@@H](CC(C)C)C(=O)N[C@H](/C=N/NC(=O)OC(C)(C)C)CC(=O)OC(C)(C)C)oc12
inhibition [1]: 4.66%
inhibition [2]: 6.98%
inhibition [3]: 3.63%

CCn1ncc(Cl)c1CN(C)S(=O)(=O)c1ccc2ccccc2c1
inhibition [1]: 5.72%
inhibition [2]: 6.41%
inhibition [3]: 6.31%

Nc1ccc(-c2cnc3[nH]cc(-c4ccc(C(=O)O)cc4)c3c2)cn1
inhibition [1]: -0.33%
inhibition [2]: 0.34%
inhibition [3]: 1.27%

CC(C)S(=O)(=O)N1CCN(Cc2ccc3c(c2)nc(NC(=O)c2ccsc2)n3C[C@H](O)c2ccccc2)CC1
inhibition [1]: 2.63%
inhibition [2]: 1%
inhibition [3]: -0.17%

CC(C)Oc1cc2c(cc1NS(=O)(=O)c1ccc(-c3ccc(Cl)cc3)cc1F)CCN(C)CC2
inhibition [1]: 1.27%
inhibition [2]: 0.75%
inhibition [3]: -0.15%

CC1(C)NC(N)=NC(=N)N1OCCSc1ccc(Cl)c(Cl)c1
inhibition [1]: 5.92%
inhibition [2]: 7.48%
inhibition [3]: 9.66%

c1ccc(CCNCc2ccc(-c3cccc(CNc4ccc5ncccc5c4)c3)cc2)cc1
inhibition [1]: 14.6%
inhibition [2]: 11.7%
inhibition [3]: 11.3%

Cc1cc(N[C@@H](Cc2ccccc2)C(=O)NCc2cccs2)nc(NCC2CCCCC2)n1
inhibition [1]: 3.33%
inhibition [2]: 2.71%
inhibition [3]: -0.41%

CC(O)C1CCCCN1C(=O)c1ccc(-c2ccc(-c3nc4ccccc4[nH]3)s2)cc1 (stereo not drawn)
inhibition [1]: -1.19%
inhibition [2]: -3.15%
inhibition [3]: -1.69%

Fc1ccccc1C=NNc1ccnc2cc(Cl)ccc12
inhibition [1]: 5.84%
inhibition [2]: 7.17%
inhibition [3]: 6.07%

CC(C)CCNC(=O)C1Cc2c([nH]c3cc(Br)ccc23)C2(CCN(CCc3ccccc3)CC2)N1 (stereo not drawn)
inhibition [1]: 3.44%
inhibition [2]: 2.47%
inhibition [3]: -3.76%

CC1CC1C(=O)NC1CCN(CC2(c3ccccc3)CCCCC2)CC1 (stereo not drawn)
inhibition [1]: 0.87%
inhibition [2]: 1.18%
inhibition [3]: -0.67%

Nc1nc2ccc(S(=O)(=O)Nc3ccc(C(=O)N[C@@H](CCC(=O)O)C(=O)O)c(F)c3)cc2c(=O)[nH]1
inhibition [1]: 0.57%
inhibition [2]: 1.22%
inhibition [3]: 1.53%

Oc1cccc(-c2nc3cc(C4=NC5CCCCC5N4)ccc3[nH]2)c1 (stereo not drawn)
inhibition [1]: 3.58% and 0.07%
inhibition [2]: 3.97% and -1.13%
inhibition [3]: 2.39% and 0.63%

Cc1cc(Nc2cc(Cl)cc(Cl)c2)nc(N)n1
inhibition [1]: 9.89%
inhibition [2]: 10.2%
inhibition [3]: 6.94%

Cc1nc(N)nc(N)c1-c1ccc(Cl)c(Cl)c1
inhibition [1]: 6.9%
inhibition [2]: 5.53%
inhibition [3]: 5.34%

Cc1ccc2c(c1)nc(N)n2C[C@H](O)c1ccccc1
inhibition [1]: 1.01%
inhibition [2]: 1.37%
inhibition [3]: 1.1%

CCC/C=C/c1c(CNCCCNc2cc(=O)c3ccccc3[nH]2)sc(CC)c1Br
inhibition [1]: 0.5%
inhibition [2]: 1.29%
inhibition [3]: 0.32%

COc1cc(-c2ccc3c(-c4ccc(C(=O)N5CCN(C)CC5)cc4)n[nH]c3n2)cc(OC)c1OC
inhibition [1]: 0.99%
inhibition [2]: 1.78%
inhibition [3]: 5.3%

Cc1c(CC(=O)N(C)C2CCN(CCCCCNC(=O)/C=C/c3ccc(Cl)c(Cl)c3)CC2)sc2ccc(Cl)cc12
inhibition [1]: 7.99%
inhibition [2]: 0.91%
inhibition [3]: 5.9%

CS(=O)(=O)Cc1ccc(Nc2nccc(-c3c(-c4cccc(NC(=O)c5c(F)cccc5F)c4)nn4ccccc34)n2)cc1
inhibition [1]: 38.6%
inhibition [2]: 18.8%
inhibition [3]: 9.09%

COc1ccc(CNC(=O)c2cnc3c(O)cccc3c2Nc2cccc(NC(=O)c3ccc(F)cc3)c2)cc1
inhibition [1]: 76%
inhibition [2]: 78.5%
inhibition [3]: 75.3%

CCNc1cc(C)nc(Nc2ccc(NC(=O)c3cccs3)cc2)n1
inhibition [1]: 4.59%
inhibition [2]: 5.9%
inhibition [3]: 1.85%

CCN(CC)CCNc1ccc(Nc2ccnc3cc4ccccc4cc23)cc1
inhibition [1]: 0.35%
inhibition [2]: -0.38%
inhibition [3]: 3.92%

CCCNCc1ccc(-c2ccc(CN(CC3CCCO3)C(=O)C3CC(=O)c4ccccc43)cc2)nc1 (stereo not drawn)
inhibition [1]: 6.13%
inhibition [2]: 3.74%
inhibition [3]: 3.19%

COc1ccc2c(c1)C(C)(CCCN(C)C)C(=O)N2C (stereo not drawn)
inhibition [1]: 1.02%
inhibition [2]: 1.36%
inhibition [3]: 2.15%

O=C(NC1CC1)c1ccc(N2CCCCN2CCc2ccccc2)c(C(F)(F)F)c1
inhibition [1]: 10.5%
inhibition [2]: 19.8%
inhibition [3]: 5.87%

Cc1cccc(-c2ccc(NC(=O)Nc3ccc4nccc(N5CCN(C)CC5)c4c3)cc2C)n1
inhibition [1]: 8.09%
inhibition [2]: 5.32%
inhibition [3]: 3.13%

NC(=O)c1ccccc1OCC(=O)Nc1cccc(-c2ccc(-c3nc4cc(C(F)(F)F)ccc4[nH]3)cc2)c1
inhibition [1]: 4.44%
inhibition [2]: 3.99%
inhibition [3]: 2.79%

CCCN(CCC)C(=O)c1cc(C(=O)N[C@@H](Cc2ccccc2)[C@H](O)CNC(C)(C)c2cccc(C(F)(F)F)c2)cc(N2CCCCS2(=O)=O)c1
inhibition [1]: -1.43%
inhibition [2]: 4.18%
inhibition [3]: -1.54%

CCCC(C)N(Cc1ccc(C(C)(C)C)cc1)C(=O)c1ccc(OC)cc1 (stereo not drawn)
inhibition [1]: 9.4%
inhibition [2]: 10.6%
inhibition [3]: 7.03%

CC(C)c1ccc(CN2CCC(NC(=O)c3ccc(-c4cccc(Cl)c4)s3)CC2)cc1
inhibition [1]: 5.24%
inhibition [2]: 4.2%
inhibition [3]: 7.5%

Cc1nc(-c2cccc(NC(C)C(=O)Nc3cc(C(F)(F)F)ccc3N3CCOCC3)c2)cs1 (stereo not drawn)
inhibition [1]: 0.08%
inhibition [2]: 0.47%
inhibition [3]: 0.96%

Cn1cnnc1Sc1ccc(CN2CCOc3ccc(C4=CCCCC4)cc3C2)o1
inhibition [1]: 0.65%
inhibition [2]: 1.97%
inhibition [3]: 1%

N#Cc1ccc(CN2CCCN(Cc3cccc(NC(=O)c4ccc(-c5ccccc5)cc4)c3)CC2)cc1
inhibition [1]: 1.73%
inhibition [2]: 9.67%
inhibition [3]: 4.12%

COc1ccc(-c2cccc(NC(=O)c3ccccc3)c2)cc1CN1CCCN(C)CC1
inhibition [1]: -2.02%
inhibition [2]: -2.26%
inhibition [3]: 2.04%

O=C(Cc1ccc(-n2cnnn2)cc1)N(Cc1cncn1Cc1cccc(C(F)(F)F)c1)CC1CC1
inhibition [1]: -1.26%
inhibition [2]: -1.38%
inhibition [3]: 1.66%

CC[C@H]1CN2CCc3c([nH]c4ccccc34)[C@@H]2C[C@@H]1CC1c2cc(OC)c(OC)cc2CCN1C (stereo partly drawn)
inhibition [1]: 9.81%
inhibition [2]: 10%
inhibition [3]: 9.79%

O=C(Nc1ccc(-c2cccc(-c3nc4ccccc4[nH]3)c2)cc1)Nc1ccc(F)c(F)c1F
inhibition [1]: 0.73%
inhibition [2]: -0.07%
inhibition [3]: 0.32%

O=C(Nc1ccc2nc3n(c(=O)c2c1)CCCCC3)C(=O)N1CCN(c2ccc(F)cc2)CC1
inhibition [1]: 7.33%
inhibition [2]: 9.84%
inhibition [3]: 7.95%

CC(C)CCNC(=O)[C@@H]1[C@H]2C(=O)N(C3CCCCC3)C(=O)[C@H]2[C@H]2C=C[C@@H]3C(c4ccc(C(C)(C)C)cc4)=NO[C@@H]3N21
inhibition [1]: 13.3%
inhibition [2]: 11.4%
inhibition [3]: 7.33%

Cc1nnc2c(NC(=O)NC3CCCC3)cc3ccc(-c4cccc(CN(C)C)c4)cc3n12
inhibition [1]: 2.19%
inhibition [2]: 2.6%
inhibition [3]: 0.64%
